# Reference: the supplement of paper PMC9262897, “Low-cost anti-mycobacterial drug discovery using engineered E. coli” (Nature Communications, 2022)
# Counter-ions that a name gives are not always drawn. ± gives the standard deviation of the averaged measurements.
# System: E. coli TESEC Mtb Alr
# Assay: growth (OD600 after 10 h); higher = more growth (less inhibition)
# Conditions: arabinose 10000000 nM; compound 0.1 mM; raw OD600 reference: median of DMSO wells 0.146, cell-free background 0.041
# Procedure: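 TESEC Mtb Alr E. coli, or the Alr+ wild-type control, in 384-well plates with Prestwick library compounds at 0.1 mM and 1% DMSO, across arabinose induction levels of 1E3 to 1E7 nM. Growth is read as OD600 after 10 h at 37 °C in triplicate biological replicates.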
row,SMILES,growth
1,COc1cc(C(=O)NS(=O)(=O)c2ccccc2C)ccc1Cc1cn(C)c2ccc(NC(=O)OC3CCCC3)cc12 [Zafirlukast],0.168 ± 0.0084
2,NNc1nncc2ccccc12 [Hydralazine hydrochloride],0.13 ± 0.0019
3,"Nc1c2c(nc3ccccc13)CCCC2O (racemic) [Hydroxytacrine maleate (R,S)]",0.144 ± 0.0023
4,CCN(CC)CCOC(=O)C1(C2CCCCC2)CCCCC1 [Dicyclomine hydrochloride],0.103 ± 0.0024
5,O=C(Oc1cccc2cccnc12)c1ccccc1 [Benzoxiquine],0.14 ± 0.01
6,O=C1CC2(CCCC2)CC(=O)N1CCCCN1CCN(c2ncccn2)CC1 [Buspirone hydrochloride],0.134 ± 0.0058
7,CCN(CC)C(=O)C1(c2ccccc2)CC1CN (stereo not given) [Milnacipran hydrochloride],0.151 ± 0.0028
8,CCN(CC)CC#CCOC(=O)C(O)(c1ccccc1)C1CCCCC1 (stereo not given) [Oxybutynin chloride],0.117 ± 0.0015
9,C[C@]12C=CC(=O)C=C1CC[C@H]1[C@@H]3C[C@@H](O)[C@](O)(C(=O)CO)[C@@]3(C)C[C@H](O)[C@@]12F [Triamcinolone],0.127 ± 0.0023
10,O=C(CCCCC(=O)Nc1c(I)cc(I)c(C(=O)O)c1I)Nc1c(I)cc(I)c(C(=O)O)c1I [Iodipamide],0.143 ± 0.0046
11,CCN(CCO)CCCC(C)Nc1ccnc2cc(Cl)ccc12 (stereo not given) [Hydroxychloroquine sulfate],0.147 ± 0.0019
12,Cc1ccsc1/C=C/C1=NCCCN1C [Morantel tartrate],0.1525 ± 0.00097
13,Cc1noc(NS(=O)(=O)c2ccc(N)cc2)c1C [Sulfisoxazole],0.149 ± 0.0027
14,C=CCOc1ccccc1OCC(O)CNC(C)C (stereo not given) [Oxprenolol hydrochloride],0.141 ± 0.0071
15,CCOc1ccc2c(c1)C(C)=CC(C)(C)N2 [Ethoxyquin],0.227 ± 0.067
16,CC1Cc2ccccc2N1NC(=O)c1ccc(Cl)c(S(N)(=O)=O)c1 (stereo not given) [Indapamide],0.15 ± 0.009
17,CCC(=O)OCC(=O)[C@@]1(OC(=O)CC)[C@H](C)C[C@H]2[C@H]3[C@H]([C@@H](O)C[C@@]21C)[C@@]1(C)C=CC(=O)C=C1C[C@H]3Cl [Alclometasone dipropionate],0.217 ± 0.065
18,Cc1scc2c1N(C(=O)CN1CCN(C)CC1)c1ccccc1NC2=O [Telenzepine dihydrochloride],0.153 ± 0.0031
19,O=C1CC[C@@H](C(=O)N2CSC[C@H]2C(=O)O)N1 [Pidotimod],0.135 ± 0.0014
20,CCC1NC(=O)c2cc(S(N)(=O)=O)c(Cl)cc2N1 (stereo not given) [Quinethazone],0.13 ± 0.0037

row,SMILES,growth
1,CN1CCCN(C(c2ccccc2)c2ccc(Cl)cc2)CC1 (stereo not given) [Homochlorcyclizine dihydrochloride],0.0545 ± 0.00056
2,C1N2CN3CN1CN(C2)C3 [Methenamine],0.14 ± 0.0044
3,CC(C)(O/N=C(\C(=O)N[C@@H]1C(=O)N2C(C(=O)[O-])=C(C[n+]3ccccc3)CS[C@H]12)c1csc(N)n1)C(=O)O [Ceftazidime pentahydrate],0.0674 ± 0.0023
4,CC(C(O)c1ccc(O)cc1)N1CCC(Cc2ccccc2)CC1 (stereo not given) [Ifenprodil tartrate],0.172 ± 0.0094
5,CCN(CC)CCNC(=O)c1ccc(N)cc1 [Procainamide hydrochloride],0.141 ± 0.0042
6,CC[C@H]1OC(=O)[C@H](C)[C@@H](O[C@H]2C[C@@](C)(OC)[C@@H](O)[C@H](C)O2)[C@H](C)[C@@H](O[C@@H]2O[C@H](C)C[C@H](N(C)C)[C@H]2O)[C@](C)(O)C[C@@H](C)CN(C)[C@H](C)[C@@H](O)[C@]1(C)O [Azithromycin],0.0413 ± 0.00057
7,"OC(CCN1CCCCC1)(c1ccccc1)C1CCCCC1 (stereo not given) [Trihexyphenidyl-D,L Hydrochloride]",0.164 ± 0.0019
8,CN1C(C(=O)Nc2ccccn2)=C(O)c2ccccc2S1(=O)=O [Piroxicam],0.155 ± 0.003
9,c1ccc(CN(CC2=NCCN2)c2ccccc2)cc1 [Antazoline hydrochloride],0.14 ± 0.0039
10,CCCc1nc2c(C)cc(-c3nc4ccccc4n3C)cc2n1Cc1ccc(-c2ccccc2C(=O)O)cc1 [Telmisartan],0.156 ± 0.0075
11,Nc1nc(F)nc2c1ncn2[C@@H]1O[C@H](CO)[C@@H](O)[C@@H]1O [Fludarabine],0.133 ± 0.0056
12,CN1CCOC(c2ccccc2)c2ccccc2C1 (stereo not given) [Nefopam hydrochloride],0.157 ± 0.0035
13,NCCCC(O)(P(=O)(O)O)P(=O)(O)O [Alendronate sodium],0.162 ± 0.0058
14,Clc1ccccc1C(c1ccccc1)(c1ccccc1)n1ccnc1 [Clotrimazole],0.0448 ± 0.0032
15,"O=C1c2cccc(O)c2C(=O)c2c(O)cccc21 [1,8-Dihydroxyanthraquinone]",0.153 ± 0.0021
16,CC(N/C(=N\C#N)Nc1ccncc1)C(C)(C)C (stereo not given) [Pinacidil],0.138 ± 0.0067
17,COc1ccc2c(c1)c(CC(=O)OCC(=O)O)c(C)n2C(=O)c1ccc(Cl)cc1 [Acemetacin],0.131 ± 0.0045
18,O=C(O)c1ccccc1C(=O)Nc1ccc(S(=O)(=O)Nc2nccs2)cc1 [Phthalylsulfathiazole],0.166 ± 0.0046
19,c1ccc2c(c1)CCCC2C1=NCCN1 (stereo not given) [Tetrahydrozoline hydrochloride],0.14 ± 0.0055
20,Cc1nnc(NS(=O)(=O)c2ccc(N)cc2)s1 [Sulfamethizole],0.139 ± 0.0043
